# From PubChem BioAssay
# Most compounds without a hit are left out; they make up all but 2.3% or so of the library.
# Mcl1 Noxa PPI – Mcl-1/Noxa interaction inhibition; TR-FRET Mcl-1/Noxa peptide binding, 2 h; 220,000 tested, 1.5% active; inhibition, % at 21.7 µM; Q07820;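 active means compounds that cut the protein-peptide binding signal by more than 50% relative to plate controls in a single-dose test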;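 further: His-tagged Mcl-1 with rhodamine Noxa BH3 peptide and terbium anti-His antibody; 0% = Mcl-1 plus Noxa peptide wells and 100% = peptide-only wells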
# Target sequence (Q07820 whole entry, looked up): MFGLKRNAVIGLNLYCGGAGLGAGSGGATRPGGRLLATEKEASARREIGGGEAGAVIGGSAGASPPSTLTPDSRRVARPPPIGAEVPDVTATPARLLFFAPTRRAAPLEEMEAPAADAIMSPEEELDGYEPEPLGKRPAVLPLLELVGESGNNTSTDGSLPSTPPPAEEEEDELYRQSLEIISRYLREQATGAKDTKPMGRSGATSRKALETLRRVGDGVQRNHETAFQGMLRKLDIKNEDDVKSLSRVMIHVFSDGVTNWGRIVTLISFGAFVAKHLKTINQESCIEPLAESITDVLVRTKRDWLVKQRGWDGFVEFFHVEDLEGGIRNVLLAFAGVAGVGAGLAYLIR
# Mcl1 Bid PPI – Mcl-1/Bid interaction inhibition; TR-FRET Mcl-1/Bid-Dy647 peptide binding, 1536-well; inhibition, % at 21.7 µM; 220,000 tested, 0.97% active;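 active means compounds that cut the binding signal by more than half at the single screening dose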;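 further: His-tagged Mcl-1 with europium anti-His antibody binding Bid BH3 peptide; 0% = Mcl-1 plus peptide wells and 100% = peptide-only wells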
# MCL1-BIM inh – disrupts human MCL1 binding to BIM-BH3 peptide. GST-MCL1 / FITC-Bim-BH3 fluorescence polarization. Q07820. 320,000 tested, 0.68% active. inhibition, % at 10.9 µM;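 active means inhibition above the mean inhibition of all tested compounds plus 3 SD, set per campaign, cut at about 40% in these data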;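 further: 0% = DMSO wells and 100% = unlabeled Bim-BH3 peptide control; higher means more loss of mP so more displacement of Bim peptide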
# Bcl-xL primary – Bcl-xL (human) inhibition | 320,000 tested, 0.7% active | AID 2129 | inhibition, % at 10.9 µM | GST-Bcl-xL / FITC-Bim BH3 peptide fluorescence polarization;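 active means inhibition above the mean of all tested compounds plus 3 SD, cutoff set per campaign, cut at about 30% in these data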;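 further: 0% = DMSO wells and 100% = unlabeled Bim-BH3 peptide competitor; inhibitors lower millipolarization by displacing the labeled peptide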
# Bim-Mcl-1 – inhibitors of Bim-Mcl-1 interaction, human. Q07820. inhibition, % at 10 µM. Bead-based flow cytometry, Bim peptide-Mcl-1 binding. 190,000 tested, 0.1% active. AID 1009; in the data active means inhibition above about 40%;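 further: 0% = no compound tracer wells and 100% = peptide blocker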
# GLD-1 RNA inh – GLD-1-TGE RNA interaction inhibition (C. elegans) | 320,000 tested, 0.44% active | purified GLD-1 + fluorescein TGE RNA, fluorescence polarization | inhibition, % at 5.96 µM | Q17339;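 active means percent inhibition above a per-plate cutoff, the plate mean of test compounds plus 3 SD, cut at about 30% in these data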;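 further: 0% = DMSO wells with GLD-1 and probe and 100% = wells lacking GLD-1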
# Active calls of the source: *; x = no result shown; ! = not active in a repeat.
SMILES,Mcl1 Noxa PPI,Mcl1 Bid PPI,MCL1-BIM inh,Bcl-xL primary,Bim-Mcl-1,GLD-1 RNA inh
CCOc1ccccc1-c1c2cc(O)c(=O)cc-2oc2cc(O)c(O)cc12,59*,-25,x,x,1,x
O=c1c2cnn(-c3ccccc3)c2nc(-c2cccs2)n1-c1ccc(Cl)cc1,24,20,4,7,-2,4
COc1ccccc1OCC(=O)NNC(=O)Nc1ccc(Cl)cc1,13,-25,-5,-3,2,0
O=C(CN1C(=O)/C(=C2/SC(=S)N(CCS(=O)(=O)O)C2=O)c2ccccc21)Nc1cccc(C(F)(F)F)c1,x,x,x,x,x,2
CSc1ccc(S(=O)(=O)N2c3ccccc3CC2C)cc1 (centres undefined),x,x,7,5,x,6
Nc1[nH]c(=O)ncc1F,-10,57*!,-9,0,-1,2
CCOc1cccc(=O)c2c(C)n(Cc3ccccc3)c(C)c12,16,-14,7,6,3,5
CC1CCC(NC(=O)CCCn2sc3ccccc3c2=O)CC1 (centres undefined),x,x,0,4,x,-5
Cc1cccc(N=C2NC(=O)/C(=C/C=C/c3ccco3)S2)c1,106*,31,-16,-10,-5,-6
CCCCn1c(N)c(N(CC(C)C)C(=O)c2ccc(S(=O)(=O)N3CCC(C)CC3)cc2)c(=O)[nH]c1=O,x,x,-21,-9,x,4
Cc1ccc(C(=O)NNC(=O)CSc2nnc3c(n2)[nH]c2ccc(F)cc23)cc1,53*,80*,11,13,8,11
COCC(=O)N1CCC(Oc2ccc(C(=O)N3CCCCC3COC)cc2)CC1 (centres undefined),x,x,5,4,x,-2
Cc1noc(NC(=O)c2ccccc2C(F)(F)F)c1C#N,23,47,1,3,-1,4
CCc1c(C)sc(NC(=O)CC#N)c1C#N,62*,-81,13,12,1,0
O=C(O)c1ccccc1NSc1ccccc1[N+](=O)[O-],22,2,20,19,51*,2
COc1nc(N)nc2nc[nH]c12,x,x,4,5,x,6
COc1ccc(/C=C2\SC(N)=NC2=O)cc1Br,x,x,23,3,x,-11
CCc1ccc2c(COn3nnc4ccc(S(=O)(=O)N(C)C)cc43)cc(=O)oc2c1,12,53*,-5,0,-9,6
Cc1cc(Nc2ccc(O)cc2)ccc1N,x,x,41*,36*,x,5
CN(CCCC[C@H](CNCc1ccc(-c2ccccc2)cc1)N1C[C@H](c2ccccc2)N(CCc2ccc(Cl)c(Cl)c2)C(=O)C1=O)Cc1ccc(-c2ccccc2)cc1,21,61*,x,x,x,x
O=C(Nc1nnc(-c2ccco2)s1)C1CCN(S(=O)(=O)c2ccc(Cl)cc2)CC1,x,x,5,1,2,4
O=C(c1cc(F)ccc1F)C1CCCN(C(=O)CCCN2CCCCC2=O)C1 (centres undefined),27,6,5,51*,-3,4
Oc1c(/C=N/c2ccccn2)sc2ccccc12,76*,49,-42,-22,x,-26
O=C(CN1C(=O)NC2(CCOc3ccccc32)C1=O)NCc1ccccc1 (centres undefined),x,x,x,x,x,0
CC(=O)Nc1ccc(NC(=O)C(C)OC(=O)CNC(=O)c2ccc(-c3ccccc3)cc2)cc1 (centres undefined),x,x,-6,1,x,-1
COc1ccccc1-c1nc(SCC(=O)N(C)c2ccccc2)c2c(=O)n(C)c(=O)n(C)c2n1,35,57*,2,7,0,2
CSCCC(NC(=O)c1ccccc1Cl)C(=O)N1CCN(C(c2ccccc2)c2ccccc2)CC1 (centres undefined),x,x,-7,-2,x,-4
COc1ccc(NC(=O)c2nc3nc(C)cc(C(F)F)n3n2)cc1OC,5,-10,-7,0,-1,3
Cc1csc(NC(=O)C2CCN(S(=O)(=O)c3cccs3)CC2)n1,-9,84*,-3,-7,1,6
CCn1c(/N=C/c2ccc(OC)cc2O)nc2ccccc21,x,x,-3,-3,x,-3
